10 compounds from article PMC5540273 (PLoS ONE, 2017) can be followed below.

Molecules are shown by their SMILES.

Holding throughout (settings): concentration: 1 μM, replicates: in singlicate; n = 1
Assay [1] has as its system PRKD3.
For assay [2], the system named is PRKG1.
In assay [3] the test system is PRKG2.
For assay [4], the system named is T1, PRKR.
T1 construct: gene EIF2AK2

In assay [5] the test system is PRKX.
Assay [6] concerns PRP4.
The subject of assay [7] is T2, PYK2.
T2 construct: gene PTK2B

In assay [8] the test system is QSK.
Assay [9] relates to RAF1.
For assay [10], the system named is RET.
Assay [11] has as its system RIOK1.
Assay [12] has as its system RIOK2.
Assay [13] has as its system RIOK3.
The subject of assay [14] is RIPK1.
The test system of assay [15] is RIPK2.
The test system of assay [16] is RIPK4.
In assay [17] the test system is RIPK5.
Assay [18] deals with ROCK1.
In assay [19] the test system is ROCK2.
In assay [20] the test system is ROS1.
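Further: KINOMEscan kinase panel screen.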

As to `COc1ccc(Nc2nccc(N3CCC(NC(=O)Nc4cccc(OC)c4)C3)n2)cc1` (centres unmarked) [GSK1379742], the “%Inh” value in assay [1] is 0%; in assay [2] it was 0%; in assay [3] it was 0%; in assay [4], 0%; in [5], 15%; in [6], 12%. Besides, the “%Inh” value is reported as 5% in assay [7]; 6% in assay [8]; 3% in assay [9]; 7% in assay [10]; 34% in assay [11]; 4% in assay [12]. Besides, the “%Inh” value worked out at 25% in assay [13]; 0% in [14]; 0% in assay [15]; 0% in assay [16]; 0% in assay [17]; 0% in [18]. The “%Inh” value in assay [19] was determined as 2%; in assay [20], 13%.

Consider `c1ccc(Oc2ccc(Nc3ccnc4cc(-c5ccc(CNCCN6CCOCC6)o5)ccc34)cc2)nc1` [GW567145], for which the “%Inh” value in assay [1] turned out to be 23%; in assay [2] it was 1%; in [3], 2%; in assay [4], 0%; in [5], 0%; in assay [6], 36%. Moreover, the “%Inh” value in assay [7] is 0%; in [8], 17%; in assay [9] it was 2%; in assay [10], 5%; in [11] it was 0%; in assay [12], 0%. The “%Inh” value is given as 0% in [13]; 0% in assay [14]; 93.5% in [15]; 0% in assay [16]; 1% in [17]; 4% in assay [18]. For the same compound, the entries for the “%Inh” value in assay [19] and in assay [20] were 40% and 0%, respectively.

`Cl.Cl.NCC(C(=O)Nc1cc(Br)c(-c2ccnc3[nH]ccc23)s1)c1ccccc1` (centres unmarked) [GSK1269851]: the “%Inh” value is on record as 41% in assay [1]; 94.6% in assay [2]; 86% in assay [3]; 0% in [4]; 88% in [5]; 83% in assay [6]. For the same compound, the “%Inh” value stood at 2% in [7]; 15% in [8]; 0% in [9]; 32% in assay [10]; 95.7% in [11]; 19% in assay [12]. In addition, the “%Inh” value in [13] is 67%; in assay [14], 0%; in assay [15] it was 0%; in assay [16], 27%; in assay [17] it was 0%; in assay [18], 99.1%. Also, the “%Inh” value in assay [19] turned out to be 91.8%; in [20], 12%.

Turning to `CN1CCN(CCCNc2nccc(-c3c(-c4ccc(F)cc4)nn4cc(C(F)(F)F)ccc34)n2)CC1` [GW621581], the “%Inh” value worked out at 62% in assay [1]; 10% in [2]; 0% in assay [3]; 0% in assay [4]; 13% in [5]; 25% in [6]. The “%Inh” value stood at 0% in assay [7]; 0% in assay [8]; 8% in assay [9]; 0% in [10]; 28% in assay [11]; 4% in [12]. Further, the “%Inh” value in [13] amounted to 0%; in [14], 0%; in assay [15], 52%; in [16], 0%; in assay [17], 0%; in [18] it was 0%. For the same compound, the entries for the “%Inh” value in [19] and in assay [20] were 26% and 0%, respectively.

`COc1cc(Nc2nccc(N3CCC(NC(=O)Nc4cccc(C(C)=O)c4)C3)n2)cc(OC)c1OC` (centres unmarked) [GSK1379753]: the “%Inh” value in assay [1] was 0%; in [2], 0%; in assay [3], 0%; in assay [4] it was 0%; in [5] it was 37%; in assay [6], 14%. For the same compound, the “%Inh” value in [7] is given as 0%; in assay [8] it was 0%; in [9], 14%; in assay [10] it was 0%; in assay [11], 73%; in assay [12] it was 0%. In addition, the “%Inh” value in [13] was determined as 65%; in [14], 9%; in assay [15] it was 22%; in [16], 48%; in [17], 0%; in assay [18] it was 25%. The “%Inh” value in [19] stood at 7%; in assay [20], 30%.

For `Cn1cc(-c2ccc3c(c2)CCN3C(=O)Cc2cccc(Cl)c2)c2c(N)ncnc21` [GSK2606590], the “%Inh” value stood at 9% in assay [1]; 14% in [2]; 0% in assay [3]; 14% in assay [4]; 21% in assay [5]; 2% in [6]. The “%Inh” value turned out to be 4% in [7]; 23% in assay [8]; 1% in assay [9]; 27% in assay [10]; 6% in [11]; 19% in assay [12]. In addition, the “%Inh” value in assay [13] is 12%; in assay [14] it was 100%; in [15] it was 15%; in [16], 0%; in assay [17] it was 58%; in [18] it was 0%. Further, the “%Inh” value came out at 40% in [19] and 31% in assay [20].

`COc1ccc(CNC(=O)NC2CCN(c3ccnc(Nc4ccc(F)cc4)n3)CC2)cc1` [GSK1379788]: the “%Inh” value in assay [1] is reported as 0%; in assay [2] it was 0%; in [3], 0%; in [4] it was 0%; in assay [5] it was 5%; in assay [6], 46%. For the same compound, the “%Inh” value in [7] turned out to be 0%; in assay [8], 0%; in assay [9] it was 7%; in [10], 0%; in assay [11] it was 28%; in [12], 0%. Moreover, the “%Inh” value was determined as 0% in [13]; 0% in [14]; 0% in assay [15]; 12% in assay [16]; 0% in [17]; 12% in [18]. Further, the entries for the “%Inh” value in assay [19] and in assay [20] were 31% and 26%, respectively.

For the compound `COc1cccc(C(=O)Nc2cccc(Oc3ccc4nc(NC(=O)C5CC5)cn4n3)c2)c1`, the “%Inh” value in assay [1] turned out to be 15%; in assay [2] it was 0%; in assay [3], 21%; in [4] it was 0%; in [5] it was 2%; in [6], 0%. Besides, the “%Inh” value in [7] is listed as 9%; in [8], 0%; in assay [9], 96.8%; in assay [10], 100%; in [11], 55%; in assay [12], 0%. The “%Inh” value in [13] was found to be 39%; in assay [14] it was 20%; in assay [15] it was 50%; in assay [16] it was 0%; in assay [17] it was 0%; in assay [18], 0%. Also, the “%Inh” value in [19] and in [20] was 0% in each case.

In the case of `CN(C)S(=O)(=O)c1cc(-c2ccc3nccc(-c4cccc(S(N)(=O)=O)c4)c3c2)cnc1N` [GSK1669921], the “%Inh” value is on record as 100% in assay [1]; 34% in assay [2]; 76% in assay [3]; 0% in assay [4]; 27% in [5]; 0% in assay [6]. For the same compound, the “%Inh” value in [7] is 6%; in assay [8] it was 7%; in assay [9] it was 9%; in assay [10], 58%; in assay [11], 36%; in assay [12], 23%. Further, the “%Inh” value is 21% in assay [13]; 4% in assay [14]; 8% in assay [15]; 9% in [16]; 26% in [17]; 0% in [18]. In addition, the “%Inh” value in assay [19] and in assay [20] was 0% in each case.

As for `COc1cc2c(cc1OCCN1CCNCC1)ncc1c3ccc(C#N)cc3[nH]c21`, the “%Inh” value in assay [1] was 0%; in [2], 0%; in assay [3], 7%; in assay [4], 9%; in assay [5] it was 34%; in assay [6], 38%. The “%Inh” value in assay [7] is reported as 0%; in [8], 52%; in assay [9] it was 29%; in [10], 35%; in assay [11] it was 82%; in [12] it was 12%. Further, the “%Inh” value in [13] turned out to be 93.9%; in assay [14], 0%; in [15] it was 16%; in assay [16] it was 41%; in assay [17] it was 28%; in assay [18], 99.2%. The “%Inh” value in assay [19] is 99.7%; in assay [20] it was 0%.
